These results are taken from the supplement of paper PMC10849652.

Of roughly 8,800 targets only a part is listed; those with a hit were picked by preference. About 0.5% of all pairs of compound and target were hits. Unmarked numbers belong to inactive results.

Chain of UniProt Q9H3Q1 (Q9H3Q1 whole entry, looked up): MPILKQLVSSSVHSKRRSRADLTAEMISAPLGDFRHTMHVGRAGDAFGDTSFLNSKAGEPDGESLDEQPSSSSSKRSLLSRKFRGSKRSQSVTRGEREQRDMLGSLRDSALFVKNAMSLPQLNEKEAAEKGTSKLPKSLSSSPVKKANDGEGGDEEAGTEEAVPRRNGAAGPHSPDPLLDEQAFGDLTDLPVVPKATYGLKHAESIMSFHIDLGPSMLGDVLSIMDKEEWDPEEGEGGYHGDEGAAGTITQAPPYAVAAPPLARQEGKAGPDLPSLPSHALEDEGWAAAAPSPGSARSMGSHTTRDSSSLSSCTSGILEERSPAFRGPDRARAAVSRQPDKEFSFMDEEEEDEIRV
Chain of UniProt Q13555 (Q13555 whole entry, looked up): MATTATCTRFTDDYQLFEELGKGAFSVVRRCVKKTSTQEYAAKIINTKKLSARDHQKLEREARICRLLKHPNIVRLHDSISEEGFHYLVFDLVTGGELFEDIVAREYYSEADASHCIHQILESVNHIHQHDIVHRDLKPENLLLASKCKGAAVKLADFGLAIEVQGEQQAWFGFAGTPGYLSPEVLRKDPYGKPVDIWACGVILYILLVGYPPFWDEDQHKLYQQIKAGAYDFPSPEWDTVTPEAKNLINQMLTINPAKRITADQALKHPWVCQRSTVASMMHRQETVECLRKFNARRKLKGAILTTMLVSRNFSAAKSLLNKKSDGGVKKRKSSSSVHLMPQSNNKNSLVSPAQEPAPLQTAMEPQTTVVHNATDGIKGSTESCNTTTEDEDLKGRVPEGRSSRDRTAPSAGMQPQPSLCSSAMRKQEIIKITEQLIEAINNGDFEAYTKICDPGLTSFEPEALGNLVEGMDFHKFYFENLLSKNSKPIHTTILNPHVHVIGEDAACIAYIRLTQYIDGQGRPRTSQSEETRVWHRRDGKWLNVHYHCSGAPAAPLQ
Chain of UniProt P49589 (P49589 whole entry, looked up): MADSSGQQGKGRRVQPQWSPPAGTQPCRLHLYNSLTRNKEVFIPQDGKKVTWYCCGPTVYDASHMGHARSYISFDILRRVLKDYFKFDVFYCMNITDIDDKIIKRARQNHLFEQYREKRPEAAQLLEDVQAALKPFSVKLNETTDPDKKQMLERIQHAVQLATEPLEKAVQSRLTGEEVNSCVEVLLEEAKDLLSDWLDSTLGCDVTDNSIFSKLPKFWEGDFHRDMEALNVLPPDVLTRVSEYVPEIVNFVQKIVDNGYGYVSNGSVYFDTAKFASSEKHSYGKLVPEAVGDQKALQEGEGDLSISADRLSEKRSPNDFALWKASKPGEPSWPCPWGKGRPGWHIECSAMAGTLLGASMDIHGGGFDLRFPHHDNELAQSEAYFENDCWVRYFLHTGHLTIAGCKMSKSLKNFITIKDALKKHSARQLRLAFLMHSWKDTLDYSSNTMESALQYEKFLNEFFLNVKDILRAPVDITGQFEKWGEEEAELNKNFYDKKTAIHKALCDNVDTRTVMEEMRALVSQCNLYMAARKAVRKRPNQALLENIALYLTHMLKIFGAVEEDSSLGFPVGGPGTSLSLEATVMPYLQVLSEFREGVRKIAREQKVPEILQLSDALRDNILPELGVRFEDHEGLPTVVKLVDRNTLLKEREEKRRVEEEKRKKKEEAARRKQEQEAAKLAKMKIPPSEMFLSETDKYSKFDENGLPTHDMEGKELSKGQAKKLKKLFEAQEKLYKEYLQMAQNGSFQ
Chain of UniProt Q96LT7 (Q96LT7 whole entry, looked up): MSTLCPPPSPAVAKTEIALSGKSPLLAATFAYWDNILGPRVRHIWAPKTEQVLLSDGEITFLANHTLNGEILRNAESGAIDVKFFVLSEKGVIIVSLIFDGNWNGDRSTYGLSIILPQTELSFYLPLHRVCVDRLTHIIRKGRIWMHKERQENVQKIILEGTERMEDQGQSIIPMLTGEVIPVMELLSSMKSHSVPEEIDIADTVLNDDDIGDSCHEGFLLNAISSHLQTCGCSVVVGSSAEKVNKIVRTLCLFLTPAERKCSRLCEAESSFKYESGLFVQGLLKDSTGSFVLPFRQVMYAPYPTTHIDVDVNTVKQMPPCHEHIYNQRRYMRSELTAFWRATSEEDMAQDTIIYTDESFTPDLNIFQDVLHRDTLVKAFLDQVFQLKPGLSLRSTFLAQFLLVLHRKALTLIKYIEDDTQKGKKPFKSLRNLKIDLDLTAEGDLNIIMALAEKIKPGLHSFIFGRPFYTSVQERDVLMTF
Chain of UniProt Q86WA6 (Q86WA6 whole entry, looked up): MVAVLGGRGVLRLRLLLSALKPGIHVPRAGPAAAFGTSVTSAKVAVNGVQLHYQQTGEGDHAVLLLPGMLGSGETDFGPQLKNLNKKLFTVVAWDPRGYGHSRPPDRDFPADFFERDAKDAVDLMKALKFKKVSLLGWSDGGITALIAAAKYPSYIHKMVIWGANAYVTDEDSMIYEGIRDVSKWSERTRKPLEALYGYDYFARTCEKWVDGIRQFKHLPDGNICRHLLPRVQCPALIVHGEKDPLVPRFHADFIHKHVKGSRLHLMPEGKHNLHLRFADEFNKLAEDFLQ
Chain of UniProt Q9ULG6 (Q9ULG6 whole entry, looked up): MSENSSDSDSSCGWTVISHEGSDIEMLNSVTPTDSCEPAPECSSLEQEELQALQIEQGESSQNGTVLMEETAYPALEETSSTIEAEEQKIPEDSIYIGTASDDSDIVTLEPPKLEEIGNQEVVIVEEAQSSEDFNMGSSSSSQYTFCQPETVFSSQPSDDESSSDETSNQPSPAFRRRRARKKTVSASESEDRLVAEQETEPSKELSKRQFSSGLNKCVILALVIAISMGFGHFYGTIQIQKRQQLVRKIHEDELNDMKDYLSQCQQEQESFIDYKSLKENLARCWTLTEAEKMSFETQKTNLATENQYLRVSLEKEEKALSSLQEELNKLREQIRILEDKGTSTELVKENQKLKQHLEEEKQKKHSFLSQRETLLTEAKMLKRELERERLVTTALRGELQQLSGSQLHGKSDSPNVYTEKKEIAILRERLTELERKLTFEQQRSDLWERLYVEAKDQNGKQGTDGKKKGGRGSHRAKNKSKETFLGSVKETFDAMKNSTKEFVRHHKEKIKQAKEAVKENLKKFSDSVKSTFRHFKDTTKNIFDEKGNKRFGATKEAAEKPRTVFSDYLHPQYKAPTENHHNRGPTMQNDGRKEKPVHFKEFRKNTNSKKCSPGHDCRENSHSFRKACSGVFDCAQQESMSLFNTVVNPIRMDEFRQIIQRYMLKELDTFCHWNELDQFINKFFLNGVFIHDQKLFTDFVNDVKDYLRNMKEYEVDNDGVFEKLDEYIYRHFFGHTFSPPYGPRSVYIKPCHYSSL
Chain of UniProt P01024 (P01024 whole entry, looked up): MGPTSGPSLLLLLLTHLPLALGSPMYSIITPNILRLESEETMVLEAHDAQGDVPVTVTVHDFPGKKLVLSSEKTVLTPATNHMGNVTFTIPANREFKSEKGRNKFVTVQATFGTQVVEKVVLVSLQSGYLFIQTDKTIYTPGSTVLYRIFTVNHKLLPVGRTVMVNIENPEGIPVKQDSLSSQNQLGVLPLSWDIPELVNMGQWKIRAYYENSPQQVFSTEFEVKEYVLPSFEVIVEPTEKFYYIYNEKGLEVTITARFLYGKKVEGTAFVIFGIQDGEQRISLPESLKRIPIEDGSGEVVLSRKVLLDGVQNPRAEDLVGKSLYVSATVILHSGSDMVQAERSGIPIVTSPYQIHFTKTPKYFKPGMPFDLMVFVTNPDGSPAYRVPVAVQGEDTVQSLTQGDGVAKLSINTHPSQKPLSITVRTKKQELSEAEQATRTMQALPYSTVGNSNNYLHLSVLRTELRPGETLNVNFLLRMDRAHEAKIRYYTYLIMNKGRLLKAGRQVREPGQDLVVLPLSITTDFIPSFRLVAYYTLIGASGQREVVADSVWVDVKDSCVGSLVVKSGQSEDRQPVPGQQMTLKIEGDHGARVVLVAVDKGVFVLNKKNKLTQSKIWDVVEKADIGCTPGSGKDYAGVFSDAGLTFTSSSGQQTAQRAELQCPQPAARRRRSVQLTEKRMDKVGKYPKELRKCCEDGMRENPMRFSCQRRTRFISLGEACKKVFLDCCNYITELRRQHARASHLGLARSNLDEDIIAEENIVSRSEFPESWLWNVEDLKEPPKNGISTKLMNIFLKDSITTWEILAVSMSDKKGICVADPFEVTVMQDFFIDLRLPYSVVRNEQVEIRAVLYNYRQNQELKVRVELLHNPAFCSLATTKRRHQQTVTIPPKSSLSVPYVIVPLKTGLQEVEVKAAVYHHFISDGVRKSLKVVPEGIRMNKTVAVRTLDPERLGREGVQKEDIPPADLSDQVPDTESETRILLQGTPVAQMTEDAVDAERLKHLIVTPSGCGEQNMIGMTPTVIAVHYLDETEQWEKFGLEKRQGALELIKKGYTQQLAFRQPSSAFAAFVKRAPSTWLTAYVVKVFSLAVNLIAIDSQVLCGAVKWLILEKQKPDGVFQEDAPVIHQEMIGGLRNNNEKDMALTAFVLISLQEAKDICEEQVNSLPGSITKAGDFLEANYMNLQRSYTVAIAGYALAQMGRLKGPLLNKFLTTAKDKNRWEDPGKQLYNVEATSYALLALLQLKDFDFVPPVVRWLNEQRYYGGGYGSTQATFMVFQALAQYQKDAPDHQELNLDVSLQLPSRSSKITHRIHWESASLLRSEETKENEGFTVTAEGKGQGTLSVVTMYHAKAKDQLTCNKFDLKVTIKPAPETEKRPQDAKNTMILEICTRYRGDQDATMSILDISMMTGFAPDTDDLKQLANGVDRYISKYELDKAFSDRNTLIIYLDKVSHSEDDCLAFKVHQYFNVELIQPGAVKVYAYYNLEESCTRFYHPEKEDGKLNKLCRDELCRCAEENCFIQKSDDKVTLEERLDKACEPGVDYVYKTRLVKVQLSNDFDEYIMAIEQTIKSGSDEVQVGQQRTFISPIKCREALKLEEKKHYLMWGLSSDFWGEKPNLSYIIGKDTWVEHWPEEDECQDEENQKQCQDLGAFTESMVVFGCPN
Chain of UniProt Q8WUX2 (Q8WUX2 whole entry, looked up): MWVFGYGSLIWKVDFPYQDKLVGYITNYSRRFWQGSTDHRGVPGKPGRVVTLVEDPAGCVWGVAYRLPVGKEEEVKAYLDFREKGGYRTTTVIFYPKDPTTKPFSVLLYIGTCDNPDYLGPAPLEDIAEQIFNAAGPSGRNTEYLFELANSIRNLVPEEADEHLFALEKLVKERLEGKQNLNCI

Compound in one test: Cc1cc(Nc2cc(CN3CCOCC3)c3nc(C)c(Cc4ccc(Cl)cc4F)n3n2)n[nH]1 [gandotinib]
Kind of test: log2 fold change, soluble protein after heating vs DMSO (PISA); higher = thermal stabilisation; K562 lysate, 10 uM; active = over 0.2 and 3.5 SD of the protein, either way, in both replicates (recomputed). In a few lines:
(§1)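 To prepare the extract, K562 pellets were dounce-homogenised in PBS pH 7.4 with 1 mM MgCl2, giving crude material at 1 mg/mL protein. This was treated with 10 μM compound for 30 min, then heated in aliquots for 3 min over 48°C-58°C before pooling and addition of NP-40 to 0.5% at 4°C. Centrifugation at 21,000xg for 90 min left soluble protein in the supernatant, which TMTpro 16plex LC-MS/MS quantified with equalised channel sums. Results are log-two fold changes in thermal stability compared with solvent controls, from duplicates.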
Regarding AURKAIP1 (UniProt Q9NWT8), the log2 fold change is -0.03.
For CDC42BPA isoform 6 (UniProt Q5VT25), the log2 fold change is -0.05.
For BMS1 (UniProt Q14692), the log2 fold change is 0.043.
Turning to ATP9B (UniProt O43861), the log2 fold change is -0.037.
On to BUD23 isoform 3 (UniProt O43709), for which the log2 fold change is 0.136.
Still for that read-out and setting: the result for ATXN2 (UniProt F8WB05) reads -0.028; that for ATP11A (UniProt P98196), 0.017; that for C8orf37 (UniProt Q96NL8), -0.06.
Take CELF2 isoform 3 (UniProt O95319): the log2 fold change is -0.052.
CDS2 (UniProt O95674): the log2 fold change is 0.048.
Consider CAMLG (UniProt P49069), for which the log2 fold change was -0.058.
CAPNS1 (UniProt P04632): the log2 fold change is 0.15.
Take C12orf45 (UniProt Q8N5I9): the log2 fold change was 0.148.
As for CDK9 isoform 2 (UniProt P50750), the log2 fold change was 0.074.
Still for that read-out and setting: to CCPG1 isoform 5 (UniProt Q9ULG6) belongs -0.089; to CELF1 isoform 4 (UniProt Q92879), -0.028; to CDC42EP4 (UniProt Q9H3Q1), 0.223 (active).
Consider BLOC1S6 (UniProt Q9UL45), for which the log2 fold change was 0.031.
In the case of CCNB2 (UniProt O95067), the log2 fold change was -0.108.
Same read-out and setting: to CASP3 (UniProt P42574) belongs -0.084; to CHAC2 (UniProt Q8WUX2), -0.161; to CBX5 (UniProt P45973), 0.077.
ATG7 (UniProt O95352): the log2 fold change was -0.035.
With CHAF1A (UniProt Q13111), the log2 fold change was 0.009.
As to C9orf72 (UniProt Q96LT7), the log2 fold change was 0.035.
ATRIP (UniProt Q8WXE1): the log2 fold change is -0.056.
CAMK2G isoform 8 (UniProt Q13555): the log2 fold change is 0.085.
CCT6A (UniProt P40227): the log2 fold change was -0.018.
Regarding C2CD5 isoform 3 (UniProt Q86YS7), the log2 fold change is 0.125.
As for CHCHD4 isoform 2 (UniProt Q8N4Q1), the log2 fold change was 0.217.
On the same count and under the same terms, to C19orf54 (UniProt Q5BKX5) belongs -0.046; to BPHL (UniProt Q86WA6), -0.077; to CCNB1 (UniProt P14635), -0.078.
Take CDK11B (UniProt P21127): the log2 fold change is 0.399 (active).
On to C3 (UniProt P01024), for which the log2 fold change is 0.044.
Consider CASC4 (UniProt Q6P4E1), for which the log2 fold change is 0.016.
For BRD2 isoform 2 (UniProt P25440), the log2 fold change is -0.133.
Turning to CDAN1 (UniProt Q8IWY9), the log2 fold change is -0.073.
Regarding CCDC85B (UniProt Q15834), the log2 fold change is -0.032.
On to CARS isoform 3 (UniProt P49589), for which the log2 fold change is -0.045.

Compound in another test: Cc1cc(Nc2cc(N3CCN(C)CC3)nc(Sc3ccc(NC(=O)C4CC4)cc3)n2)n[nH]1 [tozasertib]
Described as above. In a few lines: as §1
Consider AURKAIP1 (UniProt Q9NWT8), for which the log2 fold change was 0.028.
Turning to CDC42BPA isoform 6 (UniProt Q5VT25), the log2 fold change is 0.032.
For BMS1 (UniProt Q14692), the log2 fold change is 0.018.
For the target ATP9B (UniProt O43861), the log2 fold change is 0.017.
Consider BUD23 isoform 3 (UniProt O43709), for which the log2 fold change is -0.073.
As to ATXN2 (UniProt F8WB05), the log2 fold change was 0.043.
For the target ATP11A (UniProt P98196), the log2 fold change is 0.009.
On to C8orf37 (UniProt Q96NL8), for which the log2 fold change was 0.006.
As to CELF2 isoform 3 (UniProt O95319), the log2 fold change is 0.017.
Take CDS2 (UniProt O95674): the log2 fold change is 0.054.
As for CAMLG (UniProt P49069), the log2 fold change was -0.037.
Still for that read-out and setting: the result for CAPNS1 (UniProt P04632) reads -0.042; that for C12orf45 (UniProt Q8N5I9), -0.044; that for CDK9 isoform 2 (UniProt P50750), -0.108.
As to CCPG1 isoform 5 (UniProt Q9ULG6), the log2 fold change was -0.021.
On the same count and under the same terms, the result for CELF1 isoform 4 (UniProt Q92879) reads 0.019; that for CDC42EP4 (UniProt Q9H3Q1), -0.017; that for BLOC1S6 (UniProt Q9UL45), -0.11.
Turning to CCNB2 (UniProt O95067), the log2 fold change was 0.023.
CASP3 (UniProt P42574): the log2 fold change is -0.016.
As to CHAC2 (UniProt Q8WUX2), the log2 fold change is 0.015.
As for CBX5 (UniProt P45973), the log2 fold change is 0.006.
Turning to ATG7 (UniProt O95352), the log2 fold change was -0.015.
Turning to CHAF1A (UniProt Q13111), the log2 fold change was -0.023.
Turning to C9orf72 (UniProt Q96LT7), the log2 fold change was -0.196.
The same measure, in the same setting: the result for ATRIP (UniProt Q8WXE1) reads 0.097; that for CAMK2G isoform 8 (UniProt Q13555), -0.037; that for CCT6A (UniProt P40227), -0.012.
As for C2CD5 isoform 3 (UniProt Q86YS7), the log2 fold change is -0.038.
Turning to CHCHD4 isoform 2 (UniProt Q8N4Q1), the log2 fold change is -0.041.
Take C19orf54 (UniProt Q5BKX5): the log2 fold change is -0.008.
For the target BPHL (UniProt Q86WA6), the log2 fold change is 0.034.
As for CCNB1 (UniProt P14635), the log2 fold change is 0.005.
In the case of CDK11B (UniProt P21127), the log2 fold change was 0.02.
C3 (UniProt P01024): the log2 fold change is 0.068.
Regarding CASC4 (UniProt Q6P4E1), the log2 fold change is 0.067.
Take BRD2 isoform 2 (UniProt P25440): the log2 fold change was 0.
Regarding CDAN1 (UniProt Q8IWY9), the log2 fold change is 0.068.
On the same count and under the same terms, to CCDC85B (UniProt Q15834) belongs 0.248; to CARS isoform 3 (UniProt P49589), 0.014.
